Screening data (PubChem BioAssay)
Most compounds without a hit are left out; they make up all but 11% or so of the library.
HEK293 tox: HEK 293 cell cytotoxicity; HEK 293 viability, ATP luminescence (CellTiter-Glo), 48-72 h; Potency, µM (titrated, usually from 115 µM), for inactives: top-dose activity change, negative = cytotoxicity, hits mostly inhibitors; 6.6% of 94,000 active; further: on the % scale 0 is the no-effect control and ±100 the full control effect; nearly all actives have a fitted effect of over 60% in size
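qHTS cytotoxicity; HEK 293, 250 cells/well; compound pinned; 48 or 72 hr, 37 degree Celsius, 5% CO2, 95% humidity; CellTiter-Glo, 10 min RT; luminescence (ATP).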
NIH3T3 tox: NIH 3T3 cell cytotoxicity; NIH 3T3 viability, CellTiter-Glo ATP luminescence, 48-72 h; Potency, µM (top dose mostly 96.7 µM), for the others: at the highest dose activity change, negative = cytotoxicity, actives largely listed as inhibitors; 4.3% of 94,000 active; further: on the % scale 0 is the no-effect control and ±100 the full control effect; nearly all actives have a fitted effect of over 55% in size
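Mouse fibroblast NIH 3T3 cells, 400 per well, received compound via pintool and were incubated for 48 or 72 hr prior to CellTiter-Glo ATP luminescence measurement.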
hNpr1 antagonist: antagonists of human natriuretic peptide receptor Npr1. P16066. HEK293 hNpr1 GloSensor cGMP, ANP-stimulated luminescence. Potency, µM (titrated, usually from 46.3 µM), for inactives: at the highest dose activity change, negative = inhibition, usual class: inhibitors. 1.6% of 76,000 active. AID 1347048; calls by dose curve; further: on the % scale 0 is the no-effect control and ±100 the full control effect; nearly all actives have a fitted effect of over 60% in size
Target sequence (P16066 whole entry, looked up): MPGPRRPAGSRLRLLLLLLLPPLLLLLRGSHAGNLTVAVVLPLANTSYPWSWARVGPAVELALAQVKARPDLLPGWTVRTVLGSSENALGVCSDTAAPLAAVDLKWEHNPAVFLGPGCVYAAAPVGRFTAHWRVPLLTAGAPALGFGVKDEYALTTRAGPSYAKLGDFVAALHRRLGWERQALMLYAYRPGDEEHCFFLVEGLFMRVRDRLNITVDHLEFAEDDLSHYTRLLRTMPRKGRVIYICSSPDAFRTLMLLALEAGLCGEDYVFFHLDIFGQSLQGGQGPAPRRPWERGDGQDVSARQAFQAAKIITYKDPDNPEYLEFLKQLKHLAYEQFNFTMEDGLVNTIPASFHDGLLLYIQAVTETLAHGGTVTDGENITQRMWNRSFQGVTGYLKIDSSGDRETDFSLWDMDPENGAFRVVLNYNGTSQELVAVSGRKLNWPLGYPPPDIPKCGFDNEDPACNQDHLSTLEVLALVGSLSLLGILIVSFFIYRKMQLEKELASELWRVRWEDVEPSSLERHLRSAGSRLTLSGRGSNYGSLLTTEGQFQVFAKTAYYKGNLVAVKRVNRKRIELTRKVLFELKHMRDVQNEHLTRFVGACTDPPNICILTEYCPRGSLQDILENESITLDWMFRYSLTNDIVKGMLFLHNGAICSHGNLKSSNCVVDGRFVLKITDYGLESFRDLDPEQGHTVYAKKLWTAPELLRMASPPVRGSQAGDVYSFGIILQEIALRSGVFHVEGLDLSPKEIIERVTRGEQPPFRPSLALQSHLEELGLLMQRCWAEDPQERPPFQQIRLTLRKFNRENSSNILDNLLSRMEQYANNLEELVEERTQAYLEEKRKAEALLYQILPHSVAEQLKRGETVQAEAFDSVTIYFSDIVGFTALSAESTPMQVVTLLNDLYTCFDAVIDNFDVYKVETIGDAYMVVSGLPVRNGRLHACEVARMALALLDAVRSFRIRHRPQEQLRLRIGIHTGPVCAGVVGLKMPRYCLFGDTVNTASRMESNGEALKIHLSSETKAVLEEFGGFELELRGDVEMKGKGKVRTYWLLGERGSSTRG
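HEK293 cells stably expressing human Npr1 and cGMP GloSensor pGS-40F, loaded 2 h with 2% GloSensor reagent, given compound 30 min at room temperature. Luminescence read before and 20 min after 0.1 nM hNppA.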
FLuc inh-1: blocks purified firefly luciferase enzyme activity; purified P. pyralis luciferase, luminescence, biochemical; Potency, µM (titrated, usually from 115 µM), hits mostly inhibitors; 2.5% of 76,000 active; further: on the % scale 0 is the no-effect control and ±100 the full control effect; nearly all actives have a fitted effect of over 65% in size
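Luminescence read by CCD imaging after purified firefly luciferase (10nM final) was added to substrate buffer holding 10uM D-luciferin and 10uM ATP, pH 7.5, pre-dosed with compound.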
FLuc SDR no ATP: firefly luciferase binding stabilization, ATP absent; shares compounds with FLuc inh-1; Purified FLuc-C-HiBiT, Nano-Glo HiBiT luminescence, no ATP; Potency, µM (series often up to 32.7 µM), for inactives: at the top dose activation (signal gain), most hits filed as activators; 7.8% of 1,300 active; further: nearly all actives have a fitted effect of over 55% in size
FLuc SDR ATP: firefly luciferase binding stabilization, ATP added; shares compounds with FLuc inh-1; Potency, µM (doses to about 32.7 µM), inactives show at the highest dose activation (gain of signal), usual class: activators; 8.7% of 1,300 active; purified FLuc-C-HiBiT + ATP, HiBiT complementation luminescence;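 further: signal reports ligand binding via conformational change of the enzyme rather than luciferase catalysis; % of control where 0% means no effect; nearly all actives have a fitted effect of over 55% in size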
FLuc inh-2: firefly luciferase enzyme inhibition | shares compounds with FLuc inh-1 | purified FLuc-C-HiBiT enzyme, luciferin luminescence | Potency, µM (series often up to 32.7 µM), for inactives: at the top dose activity change, negative = inhibition, actives largely listed as inhibitors | 42% of 1,300 active; further: on the % scale 0 is the no-effect control and ±100 the full control effect; nearly all actives have a fitted effect of over 70% in size
* = called active by the depositor; i = inactive; u = inconclusive; x = no result shown; [ ] = another dose, or the depositor's remark. Unless noted, the call rests on the fitted dose curve; in most records, active means well fitted curve in the direction sought with a large enough effect; inconclusive means small, poorly fitted or top-dose-only effect, or another doubt; inactive means no such curve, though single readings can be large; an effect the other way counts as inactive or inconclusive. Potency means the concentration at half of the fitted maximal effect.

SMILES | HEK293 tox | NIH3T3 tox | hNpr1 antagonist | FLuc inh-1 | FLuc SDR no ATP | FLuc SDR ATP | FLuc inh-2
O=C(C1CC(=O)N(c2n[nH]c3ccccc23)C1)N1CCN(CCc2ccncc2)CC1 (centres undefined) | -22% | -10% | 7% | i | x | x | x
Oc1cccc(CN2CCCC23CCN(c2ccc(C(F)(F)F)cn2)CC3)c1 | u | u | -14% | i | x | x | x
CCC(=O)N1CCc2ccc(C(=O)NC3CCCCC3)cc21 | -20% | -15% | u | 2.2µM* | u | u | u
CC(=O)NC1(C)CCN(Cc2cccc(-c3ccc4c(ccn4C)c3)c2)C1 (centres undefined) | 89µM* | 79µM* | u | 14µM* | 15%[49.3 µM] | u | 10µM*
COc1ccc(CN2CCNc3cc(Nc4ccccc4)ncc3C2)cn1 | 112µM* | 56µM* | -16%[70.6 µM] | 5µM* | 22%[49.3 µM] | 16%[49.3 µM] | u
COc1ccc(-c2cc(N3CCCC(NC(=O)c4ccc(C)c(F)c4)C3)n[nH]2)cc1 (centres undefined) | u | u | -18% | i | x | x | x
Cc1c(-c2ccc(F)cc2)[nH]c2ccc(CNC(=O)CN3CCOC3=O)cc12 | u | u | -22% | 13µM* | 14% | 10% | u
Cc1cc(=O)n(CC(=O)Nc2cccc(C(C)C)c2)c(N2CCOCC2)n1 | u | -9% | -1% | i | x | x | x
CCc1nc(-c2ccc(OC3CCN(Cc4cc(F)ccc4F)C3)cc2)no1 (centres undefined) | u | -27% | u | i | x | x | x
Cc1cc(-c2cc3c(cn2)CN(Cc2nccn2C)CCN3)ccn1 | x | x | x | x | 18%[49.3 µM] | 13%[49.3 µM] | u
CC(CCn1cccn1)NC(=O)c1csc2nc(-c3ccc(C(F)(F)F)cc3)cn12 (centres undefined) | u | u | -27% | 13µM* | 17% | 12% | 9.9µM*
COc1cccc(-c2cccc(-c3nc(C4CCOCC4)nn3CCO)c2)c1 | u | -23% | -1% | i | x | x | x
O=C(CNC(=O)c1cnccn1)NC1CCCc2c1[nH]c1ccc(Cl)cc21 (centres undefined) | -69% | -27% | -2% | i | x | x | x
CCNc1cc(N2CCC(CCC(=O)Nc3cccc(OC)c3)CC2)ncn1 | u | -15% | u | u | x | x | x
NS(=O)(=O)c1cccc(N=Cc2c(O)[nH]c3ccccc23)c1 | x | x | x | x | 15% | 8% | -12%
Cc1ccc(NC(=O)C2CCN(C(=O)c3ncn4c3COC(c3ccccc3)C4)CC2)cc1C (centres undefined) | 5% | i | 6% | 4µM* | 14% | u | u
COc1ccc(CCNC(=O)c2ccc3nnc(-c4ccc(F)cc4)n3c2)cc1 | -12% | -23% | x | x | x | x | x
O=C(O)c1cccc(-c2noc(-c3ccccc3C(F)(F)F)n2)c1 | x | x | x | x | 25% | 0.12µM* | 0.062µM*
O=C(COc1ccccc1)Nc1nnc(S(=O)(=O)Nc2ccccc2)s1 | x | x | x | x | 13% | 8% | u
Cc1nnc(-c2cc(-c3ccncc3)ccn2)n1CCN1CCOCC1 | i | u | 7%[70.6 µM] | i | x | x | x
O=C(Nc1cccs1)O[C@H]1COCCN(c2nc3ccccc3o2)C1 | -3%[172 µM] | -20%[138 µM] | -1%[70.6 µM] | i | x | x | x
O=C(O)c1ccc(CN2C[C@H](O)C[C@H]2c2nc(-c3ccc4c(c3)OCO4)no2)cc1 | -1%[172 µM] | -14%[174 µM] | -2%[70.6 µM] | u | x | x | x
CCCCNc1nc(N)c2[nH]c(=O)n(Cc3ccc(OCCN(C)C)nc3)c2n1 | x | x | x | x | 11% | 8% | -5%
CC(=O)c1cccc(-c2nc3ccccc3s2)c1 | x | x | x | x | u | u | 9.9µM*
